Experimental data reported in PubChem BioAssay (NCATS).
Inconclusive results are not listed. Where a call stands in place of a potency, no number is given. Values without a mark were called inactive. Active and inactive are the calls of the source. Calls come from the whole dose curve; as a rule, active = well fitted inhibition curve with a large enough effect; inconclusive = small, poorly fitted or top-dose-only effect; inactive = flat fitted curve, though single readings scatter.

Test system: Zika virus NS2B-NS3 protease
Experiment: Primary screen GU AMC qHTS for Zika virus inhibitors (AID 1347154); note: nearly all actives have a fitted effect of over 70% in size
Details: Zika NS2B-NS3 unlinked protease, AMC fluorogenic substrate; series mostly up to 54.1 µM
How it was run: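 Unlinked Zika NS2B hydrophilic domain–NS3 protease complex at 25 nM in 10 mM Tris-HCl pH 8.0, 0.01% Tween 20, with an AMC peptide substrate. Fluorescence change (340/450 nm) over 15 min at room temperature, normalized to controls, fitted to 4-parameter Hill.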

**Q.** Which Potency does the source give for NNc1nnc(NN)c2ccccc12 here?
**A.** Its Potency is “inactive”.

**Q.** How did the Potency turn out when NC(=O)CC[C@@H](N)C(=O)O was run?
**A.** The Potency was “inactive”.

**Q.** With O=C(O)Cc1ccc(CCNS(=O)(=O)c2ccc(Cl)cc2)cc1 as the compound, how does the Potency read?
**A.** The Potency was “inactive”.

**Q.** With CCCCCOC(=O)Nc1nc(=O)n([C@@H]2O[C@H](C)[C@@H](O)[C@H]2O)cc1F as the compound, how does the Potency read?
**A.** Its Potency is “inactive”.

**Q.** Cc1ccsc1C(=CCCN1CCC[C@@H](C(=O)O)C1)c1sccc1C was tested. Which Potency did it give?
**A.** The Potency was “inactive”.

**Q.** Which Potency does the source give for O=C(OOC(=O)c1ccccc1)c1ccccc1 here?
**A.** Its Potency is “inactive”.

**Q.** CC(=O)N1C[C@H](O)C[C@H]1C(=O)O was tested. Which Potency did it give?
**A.** The Potency was “inactive”.

**Q.** How did the Potency turn out when CC(C)CCCC(C)CCCC(C)CCCCC(C)CCCC(C)CCCC(C)C (stereo unspecified) was run?
**A.** Its Potency is “inactive”.

**Q.** CC[N+](CC)(CC(=O)Nc1c(C)cccc1C)Cc1ccccc1 was tested. Which Potency did it give?
**A.** Its Potency is “inactive”.

**Q.** For Cc1c(N(C)C)c(=O)n(-c2ccccc2)n1C, which Potency is on record?
**A.** The Potency was “inactive”.

**Q.** With CC(C)CCOC(=O)c1ccc(N(C)C)cc1 as the compound, how does the Potency read?
**A.** Its Potency is “inactive”.

**Q.** With N[C@@H](Cc1ccc(O)cc1)C(=O)O as the compound, how does the activity change, negative = inhibition read?
**A.** Its activity change, negative = inhibition is 5.3% [at 6.83 µM].

**Q.** With NC(=O)NS(=O)(=O)c1ccc(N)cc1 as the compound, how does the Potency read?
**A.** Its Potency is “inactive”.

**Q.** For CC[N+](C)(CC)CCOC(=O)C1c2ccccc2Oc2ccccc21, which Potency is on record?
**A.** Its Potency is “inactive”.

**Q.** With Nc1ncnc(Nc2ccccc2)n1 as the compound, how does the Potency read?
**A.** Its Potency is “inactive”.

**Q.** Which Potency does the source give for O=C(NCCCN1CCOCC1)c1ccc(Cl)cc1 here?
**A.** The Potency was “inactive”.

**Q.** How did the Potency turn out when Cc1ccc(S(=O)(=O)NC(=O)NC2CCCCC2)cc1 was run?
**A.** Its Potency is “inactive”.

**Q.** Cc1c(Cn2ccnc2)c2ccccc2n1CCC(=O)O was tested. Which Potency did it give?
**A.** Its Potency is “inactive”.

**Q.** CCCCC1(COC(=O)CCC(=O)O)C(=O)N(c2ccccc2)N(c2ccccc2)C1=O was tested. Which Potency did it give?
**A.** The Potency was “inactive”.

**Q.** With OCCN1C[C@H](O)[C@@H](O)[C@H](O)[C@H]1CO as the compound, how does the Potency read?
**A.** Its Potency is “inactive”.

**Q.** How did the Potency turn out when O=c1[nH]c(=O)n([C@H]2C[C@H](O)[C@@H](CO)O2)cc1I was run?
**A.** The Potency was “inactive”.
